Source: PubChem BioAssay
The source made the active and inactive calls.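 How the source made its calls, unless noted: active means normalized viability below 100% at a tested concentration; inactive means the rest.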

Tests used:
[1] = drug combination growth inhibition, ovarian cancer – cell-based, oncology-focused library, rucaparib conditional, profiling panel (AID 1508598); conditions: patient-derived ovarian cancer cells, CellTiter-Glo viability, 144 h, stronger effect = lower value
[2] = MELAS cybrid and Rieske KO viability enhancers – cell-based, MELAS cybrids, Rieske KO mouse fibroblasts, CellTiter-Glo, primary screen (AID 1508586;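 active means mean z-score across replicates of 1.96 or higher in either the MELAS or the Rieske mutant cell line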;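 further: z relative to plate mean and SD of compound and empty wells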); conditions: low glucose
[3] = galactose survival enhancers in mitochondrial complex I cybrids – cell-based, galactose medium, ATP luminescence, primary screen (AID 1645843;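 active means z-score of at least 1.8 in each of two replicates, scored against plate mean and spread of sample wells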;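 further: positive z means more ATP and so rescue of galactose-driven cybrid death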); conditions: complex I mutant cybrid cells, 72 h, stronger effect = higher value
[4] = liver-stage malaria parasite load reduction – cell-based, known kinase inhibitor set, luminescence, hepatoma host viability (AID 624392; call rule not given here;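 further: infected cells incubated roughly two days before readout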); conditions: Plasmodium liver stage in hepatoma cells, luciferase luminescence, concentration not given here; liver cell % of control: measured here: host liver cell viability; parasite % of control: stronger effect = lower value
[5] = altered dexamethasone sensitivity, NF-kB reporter, cell-based, luciferase, IL-1B stimulus (AID 624486; call rule not given here;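 on percent of negative control (+Dex): 100% = mean signal of vehicle control wells on the plate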); conditions: IL-1B + dexamethasone, luminescence; percent of negative control (+Dex): actives lie on both sides, concentration not given here; z-score: measured here: IL-1B alone, no Dex
[6] = C. elegans survival during P. aeruginosa infection – whole organism (AID 651566; call rule not given here;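 further: tested at 14 µM; sign flipped so higher z means a lower ratio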); conditions: C. elegans killed by P. aeruginosa, survival ratio
[7] = pro-inflammatory signaling induction in mouse macrophages – cell-based, murine, luminescence (AID 652131; call rule not given here); conditions: murine macrophage pro-inflammatory reporter, stronger effect = higher value
[8] = at 0.000305 µM, OCI-C5x cells, with rucaparib 10 µM, 100% = cells with rucaparib alone
[9] = at 0.000305 µM, OCI-C5x cells, without rucaparib
[10] = at 0.000305 µM, OCI-P5x cells, with rucaparib 20 µM, 100% = cells with rucaparib alone
[11] = at 0.000305 µM, OCI-P5x cells, without rucaparib
[12] = at 0.00122 µM, OCI-C5x cells, with rucaparib 10 µM, 100% = cells with rucaparib alone
[13] = at 0.00122 µM, OCI-C5x cells, without rucaparib
[14] = at 0.00122 µM, OCI-P5x cells, with rucaparib 20 µM, 100% = cells with rucaparib alone
[15] = at 0.00122 µM, OCI-P5x cells, without rucaparib
[16] = at 0.00488 µM, OCI-C5x cells, with rucaparib 10 µM, 100% = cells with rucaparib alone
[17] = at 0.00488 µM, OCI-C5x cells, without rucaparib
[18] = at 0.00488 µM, OCI-P5x cells, with rucaparib 20 µM, 100% = cells with rucaparib alone
[19] = at 0.00488 µM, OCI-P5x cells, without rucaparib
[20] = at 0.0195 µM, OCI-C5x cells, with rucaparib 10 µM, 100% = cells with rucaparib alone
[21] = at 0.0195 µM, OCI-C5x cells, without rucaparib
[22] = at 0.0195 µM, OCI-P5x cells, with rucaparib 20 µM, 100% = cells with rucaparib alone
[23] = at 0.0195 µM, OCI-P5x cells, without rucaparib
[24] = at 0.0781 µM, OCI-C5x cells, with rucaparib 10 µM, 100% = cells with rucaparib alone
[25] = at 0.0781 µM, OCI-C5x cells, without rucaparib
[26] = at 0.0781 µM, OCI-P5x cells, with rucaparib 20 µM, 100% = cells with rucaparib alone
[27] = at 0.0781 µM, OCI-P5x cells, without rucaparib
[28] = at 0.313 µM, OCI-C5x cells, with rucaparib 10 µM, 100% = cells with rucaparib alone
[29] = at 0.313 µM, OCI-C5x cells, without rucaparib
[30] = at 0.313 µM, OCI-P5x cells, with rucaparib 20 µM, 100% = cells with rucaparib alone
[31] = at 0.313 µM, OCI-P5x cells, without rucaparib
[32] = at 1.25 µM, OCI-C5x cells, with rucaparib 10 µM, 100% = cells with rucaparib alone
[33] = at 1.25 µM, OCI-C5x cells, without rucaparib
[34] = at 1.25 µM, OCI-P5x cells, with rucaparib 20 µM, 100% = cells with rucaparib alone
[35] = at 1.25 µM, OCI-P5x cells, without rucaparib
[36] = at 5 µM, OCI-C5x cells, with rucaparib 10 µM, 100% = cells with rucaparib alone
[37] = at 5 µM, OCI-C5x cells, without rucaparib
[38] = at 5 µM, OCI-P5x cells, with rucaparib 20 µM, 100% = cells with rucaparib alone
[39] = at 5 µM, OCI-P5x cells, without rucaparib
[40] = MELAS cybrid survival, CellTiter-Glo 48 h, stronger effect = higher value
[41] = Rieske KO mouse fibroblast survival, CellTiter-Glo 72 h

CCOc1ccc(Cc2cc([C@@H]3O[C@H](CO)[C@@H](O)[C@H](O)[C@@H]3O)ccc2Cl)cc1
inactive: viability [1, 8] 111% | viability [1, 9] 102% | viability [1, 12] 126% | viability [1, 13] 108% | viability [1, 16] 108% | viability [1, 17] 106% | viability [1, 18] 105% | viability [1, 20] 117% | viability [1, 21] 116% | viability [1, 22] 101% | viability [1, 23] 107% | viability [1, 24] 111% | viability [1, 25] 108% | viability [1, 26] 106% | viability [1, 27] 106% | viability [1, 28] 112% | viability [1, 29] 118% | viability [1, 30] 105% | viability [1, 31] 105% | viability [1, 32] 111% | viability [1, 33] 118% | viability [1, 35] 112% | viability [1, 36] 110% | viability [1, 37] 121% | viability [1, 38] 106% | viability [1, 39] 109%
active: viability [1, 10] 94.3% | viability [1, 11] 91.9% | viability [1, 14] 96.6% | viability [1, 15] 98.1% | viability [1, 19] 98.8% | viability [1, 34] 99.3%

COc1cccc(COC2CN(CCc3ccccc3)C(=O)CN(C(=O)CN3CCOC3=O)C2)c1 (stereo not given)
inactive: z-score [2, 40] -0.0866 | z-score [3] 0.48
-0.325: z-score [2, 41]

CCS(=O)(=O)c1ccc(OC)c(Nc2ncc(-c3cccc(C(C)=O)c3)o2)c1
0.415: z-score [5]
169%: liver cell % of control [4]
inactive: parasite % of control [4] 48.2% | percent of negative control (+Dex) [5] 87% | z-score [6] 0.56 | z-score [7] -0.091 | z-score [2, 40] 1.14
-0.327: z-score [2, 41]

CC(C)(C(=O)NCC(F)(F)C(F)(F)F)C(=O)N[C@H]1C(=O)Nc2ccccc2-c2ccccc21
active: viability [1, 18] 99.5% | viability [1, 19] 94.4% | viability [1, 22] 85.5% | viability [1, 23] 90.2% | viability [1, 26] 92% | viability [1, 27] 91.6% | viability [1, 30] 85.7% | viability [1, 31] 85.2% | viability [1, 34] 82.5% | viability [1, 35] 82% | viability [1, 38] 72% | viability [1, 39] 76.9%
inactive: viability [1, 8] 111% | viability [1, 9] 114% | viability [1, 10] 103% | viability [1, 11] 105% | viability [1, 12] 106% | viability [1, 13] 111% | viability [1, 14] 103% | viability [1, 15] 104% | viability [1, 16] 114% | viability [1, 17] 117% | viability [1, 20] 110% | viability [1, 21] 117% | viability [1, 24] 119% | viability [1, 25] 119% | viability [1, 28] 116% | viability [1, 29] 107% | viability [1, 32] 114% | viability [1, 33] 113% | viability [1, 36] 117% | viability [1, 37] 108%

COC(=O)Nc1nc2ccc(Sc3ccc(NC(=O)Nc4cc(C(F)(F)F)ccc4F)cc3)cc2[nH]1
136%: liver cell % of control [4]
inactive: parasite % of control [4] 195% | percent of negative control (+Dex) [5] 96.5% | z-score [6] -0.56 | z-score [7] 1.3 | z-score [2, 40] -0.309
-0.32: z-score [2, 41]
-0.175: z-score [5]

COc1cc2c(cc1O)CC[C@@H]1[C@H]2CC[C@]2(C)[C@H](O)CC[C@@H]12
inactive: viability [1, 8] 113% | viability [1, 9] 107% | viability [1, 10] 106% | viability [1, 12] 116% | viability [1, 13] 111% | viability [1, 15] 104% | viability [1, 16] 119% | viability [1, 17] 118% | viability [1, 18] 109% | viability [1, 19] 108% | viability [1, 20] 103% | viability [1, 21] 105% | viability [1, 23] 105% | viability [1, 24] 105% | viability [1, 25] 105% | viability [1, 26] 102% | viability [1, 27] 104% | viability [1, 28] 124% | viability [1, 29] 107% | viability [1, 30] 106% | viability [1, 31] 105% | viability [1, 32] 107% | viability [1, 34] 104% | viability [1, 36] 124% | viability [1, 37] 101%
active: viability [1, 11] 96.3% | viability [1, 14] 99.4% | viability [1, 22] 95.3% | viability [1, 33] 96.8% | viability [1, 35] 66.5% | viability [1, 38] 98.9% | viability [1, 39] 97.5%
